Screening results deposited in PubChem BioAssay by National Center for Advancing Translational Sciences (NCATS).
Pin1 inhibitor: qHTS Assay to Find Inhibitors of Pin1; Peptidyl-prolyl cis-trans isomerase NIMA-interacting 1 (Homo sapiens), Q13526; Pin1 FP peptide displacement, HiFluor488, 10 min; Potency, µM (doses to about 115 µM), for the others: at the highest dose activity, negative = inhibition, hits mostly inhibitors; actives 0.009% (n = 390,000); AID 504891, 2011; active = well fitted inhibition curve with a large enough effect in the polarisation, with a control signal flat, not every such curve was filed as active; inconclusive = small, poorly fitted or top-dose-only effect, or effect the other way, or a change in a side signal; inactive = no such curve, though single readings can be large or run the other way; the % refers to the polarisation
Target sequence (Q13526 whole entry, looked up): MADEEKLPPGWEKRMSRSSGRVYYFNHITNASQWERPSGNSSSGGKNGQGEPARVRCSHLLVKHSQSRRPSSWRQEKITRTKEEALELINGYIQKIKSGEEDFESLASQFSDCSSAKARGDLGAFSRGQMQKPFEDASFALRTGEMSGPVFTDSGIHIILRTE
BCR signal inh: qHTS Assay to Find Inhibitors of Chronic Active B-Cell Receptor Signaling. actives 0.05% (n = 340,000). AID 493014, 2011. Potency, µM (series often up to 46.1 µM), for inactives: at the highest dose activity change, negative = inhibition, most hits filed as inhibitors. ABC-DLBCL IkBa-CBG/CBR reporter, luminescence ratio, 4 h; active = well fitted inhibition curve with a large enough effect in the signal ratio, with a control signal flat, not every such curve was filed as active; inconclusive = small, poorly fitted or top-dose-only effect, or effect the other way, or a change in a side signal; the % refers to the signal ratio;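 note: plate controls were basal doxycycline-induced cells for no effect and cells given 10 µM MG132 for full effect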
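Concentration-response series (up to 46 uM) were applied to TMD8 dual-reporter cells for 4 h at 37C with doxycycline. Green/red ratio, after filter-overlap correction, defined %Activity; red signal alone was normalised to basal cells and zero luminescence.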
B2AR arrestin: qHTS assay of beta-arrestin-biased ligands of beta2-adrenergic receptor. Potency, µM (titrated, usually from 46.1 µM), for inactives: at the highest dose activation, hits mostly activators. actives 0.02% (n = 330,000). Beta-2 adrenergic receptor (Homo sapiens), P07550. beta-arrestin recruitment to beta2AR, cell-based reporter;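 note: 0% = DMSO controls and full agonism = EC100 isoproterenol or metaproterenol; nearly all actives have a fitted effect of over 65% in size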
Tb PFK inh: qHTS Assay to Find Inhibitors of T. brucei phosphofructokinase. T. brucei PFK, ADP-Glo luminescence. Potency, µM (highest dose often 57.5 µM), for the others: at the top dose activity, negative = inhibition, most hits filed as inhibitors. actives 0.17% (n = 330,000). AID 485367, 2010;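 note: 0% = uninhibited 1x PFK enzyme wells and -100% = no-enzyme wells; nearly all actives have a fitted effect of over 60% in size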
Target sequence (O15648 whole entry, looked up): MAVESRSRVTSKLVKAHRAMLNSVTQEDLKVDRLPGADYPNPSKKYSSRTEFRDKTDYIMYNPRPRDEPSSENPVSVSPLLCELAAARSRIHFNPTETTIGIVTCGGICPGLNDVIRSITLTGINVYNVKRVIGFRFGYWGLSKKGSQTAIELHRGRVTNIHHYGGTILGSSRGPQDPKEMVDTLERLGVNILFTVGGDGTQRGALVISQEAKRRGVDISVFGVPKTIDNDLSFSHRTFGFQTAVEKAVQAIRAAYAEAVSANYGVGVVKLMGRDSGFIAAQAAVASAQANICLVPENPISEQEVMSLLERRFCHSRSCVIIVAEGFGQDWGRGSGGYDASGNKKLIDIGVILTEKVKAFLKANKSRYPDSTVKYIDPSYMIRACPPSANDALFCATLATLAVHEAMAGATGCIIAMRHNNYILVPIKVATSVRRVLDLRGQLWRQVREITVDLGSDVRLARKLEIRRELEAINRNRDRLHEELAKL
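ADP-Glo luminescence quantified ADP after 45 min at room temperature, with 1.25 nM T. brucei PFK, 0.1 mM ATP and 0.5 mM fructose-6-phosphate in pH 8.0 TEA buffer. qHTS titrations up to 57 µM; curves classified by quality.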
GLS inhibitor: qHTS for Inhibitors of Glutaminase (GLS) | Glutaminase kidney isoform, mitochondrial (Homo sapiens), O94925 | GLS enzymatic activity, qHTS titration | Potency, µM (doses to about 45.5 µM), for the others: at the highest dose activity change, negative = inhibition, hits mostly inhibitors | actives 0.21% (n = 410,000)
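Compounds were pin-transferred onto hKGA, after which L-glutamine (1 mM solution) and a detection mix of glutamate oxidase, HRP and Amplex Red were added. Initial and 30 min RT fluorescence reads were collected.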
Tb PGK inh: qHTS Assay to Find Inhibitors of Phosphoglycerate Kinase | Phosphoglycerate kinase, glycosomal (Trypanosoma brucei brucei), P07378 | Potency, µM (highest dose often 57.5 µM), without a hit: at the highest dose activity change, negative = inhibition, actives largely listed as inhibitors | AID 602233, 2012 | PGK/GAPDH coupled, Kinase-Glo luminescence, 60 min | actives 0.043% (n = 380,000); note: nearly all actives have a fitted effect of over 60% in size
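Luminescent ATP detection (Kinase-Glo Plus) follows a 60-minute room-temperature incubation, with wells lacking PGK as controls. Buffer: 100 mM TEA (pH 7.6), 5 mM MgCl2, 0.01% Tween-20. Coupling enzyme GAPDH (100 nM final) supplies unstable 1,3-BPG in-well.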
The depositor's hits bear a star; [ ] = remark or other dose. An excerpt weighted towards active compounds, which were near 0.42% of everything screened. Unless noted, calls come from the whole dose curve; as a rule, active = well fitted curve in the direction sought with a large enough effect; inconclusive = small, poorly fitted or top-dose-only effect, or another doubt; inactive = no such curve, though single readings can be large; an effect the other way counts as inactive or inconclusive. Unless noted, % is set by controls: 0 for no effect and ±100 for the full control effect; potency is the fitted concentration of half-maximal effect.

Results for COc1cc(/C=C/C(=O)OC(C)C(=O)Nc2c(C)n(C)n(-c3ccccc3)c2=O)ccc1O (stereo not given) ?
Pin1 inhibitor: 9%; BCR signal inh: 1%; B2AR arrestin: 0%; Tb PFK inh: -6%; GLS inhibitor: inconclusive; Tb PGK inh: 8%

What do the screens show for `CNC(=O)C1CCN(c2nc(-c3ccc(Br)cc3)cs2)CC1`?
Pin1 inhibitor: -5%

What do the screens show for `C[N+]1(C)CCN(C[C@@](O)(c2ccccc2)C2CCCCC2)CC1`?
GLS inhibitor: -2%

What do the screens show for `Cc1nc(C)c(/C(O)=C\c2nc3ccc([N+](=O)[O-])cc3oc2=O)o1`?
Pin1 inhibitor: -12%; BCR signal inh: 6%; B2AR arrestin: -1%; Tb PFK inh: -16%; GLS inhibitor: 11µM*; Tb PGK inh: 1%

Results for CCCc1cc(SCC(=O)Nc2c(C)n(C)n(-c3ccccc3)c2=O)n2c(nc3ccccc32)c1C#N ?
Pin1 inhibitor: 5%; BCR signal inh: inconclusive; B2AR arrestin: 3.5µM*; Tb PFK inh: inconclusive; GLS inhibitor: 0%; Tb PGK inh: 3%

What do the screens show for `O=C(Oc1c(CN2CCOCC2)cc(Cl)c2cccnc12)c1cccs1`?
Pin1 inhibitor: 1%; BCR signal inh: inconclusive; B2AR arrestin: 9%; Tb PFK inh: -1%; GLS inhibitor: -9%; Tb PGK inh: -1%

What do the screens show for `COc1cc(C(=O)Oc2c(CN3CCOCC3)cc(Cl)c3cccnc23)cc(OC)c1OC`?
Pin1 inhibitor: -7%; BCR signal inh: -2%; B2AR arrestin: 3.5µM*; Tb PFK inh: 1%; GLS inhibitor: -12%; Tb PGK inh: -1%

How did COc1ccc(S(=O)(=O)/N=C2\C=C(Nc3ccc(O)cc3)C(=O)c3ccccc32)cc1 do in these assays?
Pin1 inhibitor: -6%; BCR signal inh: inconclusive; B2AR arrestin: 0%; Tb PFK inh: -17%; GLS inhibitor: 8.9µM*; Tb PGK inh: -2%

What do the screens show for `COc1cc2c(c(OC)c1OC)-c1c(cc3c(c1OC)OCO3)CC(C)C(C)(O)C2` (stereo not given)?
GLS inhibitor: -6%

How did Cn1c(=O)n(Cc2ccccc2Cl)c(=O)c2c1[nH]c(=S)n2C do in these assays?
Pin1 inhibitor: -12%; BCR signal inh: -1%; B2AR arrestin: 0%; Tb PFK inh: -14%; GLS inhibitor: 14µM*; Tb PGK inh: 1%

How did COc1cc(C=NNC(=O)c2ccccc2-n2cccc2)ccc1O do in these assays?
Pin1 inhibitor: 6%; BCR signal inh: -12%; B2AR arrestin: 0%; Tb PFK inh: -9%; GLS inhibitor: 13µM*; Tb PGK inh: -4%

Results for Fc1cc(F)cc(Nc2nc(NC3CCCC3)nc(C3CO3)n2)c1 (stereo not given) ?
Pin1 inhibitor: 3%

Results for Cc1n[nH]c(=S)n(NC(=O)/C=C/C(=O)Nn2c(=S)[nH]nc(C)c2=O)c1=O ?
Pin1 inhibitor: inconclusive; BCR signal inh: 7%; B2AR arrestin: 0%; Tb PFK inh: -20%; GLS inhibitor: 11µM*; Tb PGK inh: inconclusive

How did Cn1cnc2c1c(=O)n(Cc1ccc(F)cc1Cl)c(=O)n2C do in these assays?
Pin1 inhibitor: -3%; BCR signal inh: 10%; B2AR arrestin: -1%; Tb PFK inh: -1%; GLS inhibitor: 8.9µM*; Tb PGK inh: 6%

Results for Cc1ccc(NS(=O)(=O)c2cc3c(cc2-c2ccccc2)NC(=O)CO3)cc1C ?
Pin1 inhibitor: 23%

What do the screens show for `Cn1cncc1CNc1ncnc2ccc(-c3ccc4c(c3)OCO4)cc12`?
Pin1 inhibitor: 0%

How did CC1(OC(=O)CCc2ccccc2)C(=O)C=C2C=C3CCCN3C=C2C1=O (stereo not given) do in these assays?
Pin1 inhibitor: inconclusive; BCR signal inh: 5%; B2AR arrestin: 0%; Tb PFK inh: -5%; GLS inhibitor: -20%; Tb PGK inh: -3%

Results for COc1ccc(C2Nc3ccccc3C(=O)N2Cc2ccccc2)cc1COc1cccc(C)c1 (stereo not given) ?
Pin1 inhibitor: 26%

Results for COc1ccc(-c2cc(C(=O)NN)n(-c3ccccc3)n2)cc1 ?
Pin1 inhibitor: 0%; BCR signal inh: -7%; B2AR arrestin: 0%; Tb PFK inh: -6%; GLS inhibitor: 23%; Tb PGK inh: 0%

Results for CCCN1CCN(c2cccc(Nc3nn4c(=O)c5ccccc5nc4s3)c2)CC1 ?
Pin1 inhibitor: 6%

How did COc1cccc2sc(NN)nc12 do in these assays?
Pin1 inhibitor: 0%; BCR signal inh: inconclusive; B2AR arrestin: 0%; Tb PFK inh: -13%; GLS inhibitor: 14µM*; Tb PGK inh: -10%

What do the screens show for `O=C1Cc2cc(S(=O)(=O)N3CCN(c4cccc(C(F)(F)F)c4)CC3)ccc2N1`?
Pin1 inhibitor: 23%[230 µM]

How did Cn1c(SCc2nn[nH]n2)nc2c1c(=O)n(Cc1ccccc1Cl)c(=O)n2C do in these assays?
Pin1 inhibitor: -3%; BCR signal inh: 0%; B2AR arrestin: 0%; Tb PFK inh: -2%; GLS inhibitor: 11µM*; Tb PGK inh: -3%

How did Cc1nc2ccc(-c3nc4ccc(N)cc4[nH]3)cc2[nH]1 do in these assays?
Pin1 inhibitor: 2%; BCR signal inh: inconclusive; B2AR arrestin: 0%; Tb PFK inh: inconclusive; GLS inhibitor: 8.9µM*; Tb PGK inh: -4%
